This is part of a sample that, as a whole, favours compounds with a hit. Of some 83,000 tested, about 20% had one in any assay.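 Single-dose data. Exposure time 48 hours. Values below 10 considered active.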 A number with no mark means an inactive call. The source made the active and inactive calls.
Key:
Experiment in all cases: NCI-60 one-dose screen, 48 h (100 = growth as untreated, 0 = no growth, -100 = all killed)
Conditions in all cases: 10 µM unless noted
[1] = tested on: DU-145 prostate
[2] = tested on: K-562 leukemia
[3] = tested on: MALME-3M melanoma
[4] = tested on: MDA-MB-231 breast
[5] = tested on: RXF 393 renal
[6] = tested on: SF-268 CNS
[7] = tested on: SF-295 CNS
[8] = tested on: SF-539 CNS
[9] = tested on: UACC-257 melanoma
[10] = tested on: M14 melanoma
[11] = tested on: HCT-15 colon
[12] = tested on: HT29 colon
[13] = tested on: SNB-75 CNS
[14] = tested on: SNB-19 CNS
[15] = tested on: U251 CNS
[16] = tested on: PC-3 prostate
[17] = tested on: SK-MEL-5 melanoma
[18] = tested on: UACC-62 melanoma
[19] = tested on: LOX IMVI melanoma
[20] = tested on: SK-MEL-28 melanoma

## COc1cccc(Cc2nn3cc(-c4ccccc4)nc3s2)c1
[1]
  growth: 94.4%
[2]
  growth: 27.7%
[3]
  growth: 96.2%
[4]
  growth: 78.9%
[5]
  growth: 117%
[6]
  growth: 89.2%
[7]
  growth: 103%
[8]
  growth: 102%
[9]
  growth: 89.7%
[10]
  growth: 84.1%
[11]
  growth: 76.9%
[12]
  growth: 54.6%
[13]
  growth: 99.7%
[14]
  growth: 102%
[15]
  growth: 99.1%
[16]
  growth: 96.5%
[17]
  growth: 93.9%
[18]
  growth: 91.1%
[19]
  growth: 51.5%
[20]
  growth: 113%

## OC(COc1ccccc1Cl)CN1CCN(c2cccc(Cl)c2)CC1 (stereo not given)
[1]
  growth: 114%
[2]
  growth: 108%
[3]
  growth: 107%
[4]
  growth: 89.3%
[5]
  growth: 118%
[6]
  growth: 105%
[7]
  growth: 105%
[8]
  growth: 101%
[9]
  growth: 93.4%
[10]
  growth: 98.1%
[11]
  growth: 97.2%
[12]
  growth: 99.2%
[13]
  growth: 104%
[14]
  growth: 97.6%
[15]
  growth: 97.6%
[16]
  growth: 84.4%
[17]
  growth: 102%
[18]
  growth: 98.5%
[19]
  growth: 91.6%
[20]
  growth: 107%

## CCOC(=O)Nc1ccc(C(=O)/C=C/c2ccccc2)cc1
[1]
  growth: 86.4%
[2]
  growth: 24.2%
[3]
  growth: 103%
[4]
  growth: 95.9%
[5]
  growth: 36.8%
[6]
  growth: 93.8%
[7]
  growth: 106%
[8]
  growth: 67.9%
[9]
  growth: 115%
[10]
  growth: 79.2%
[11]
  growth: 85.7%
[12]
  growth: 37.4%
[13]
  growth: 116%
[14]
  growth: 81.4%
[15]
  growth: 73.6%
[16]
  growth: 88.6%
[17]
  growth: 92.2%
[18]
  growth: 81.5%
[19]
  growth: 70.5%
[20]
  growth: 101%

## CCOC(=O)CC1C(COC(=O)NC)OC(n2cnc3c(NC(=O)Nc4ccccc4)ncnc32)C1O[Si](C)(C)C(C)(C)C (stereo not given)
[1]
  growth: 58.7%
[2]
  growth: 28.7%
[3]
  growth: 53.5%
[4]
  growth: 71.7%
[5]
  growth: 35%
[6]
  growth: 59.9%
[7]
  growth: 66.1%
[8]
  growth: 33.4%
[9]
  growth: 59.2%
[10]
  growth: 57.1%
[11]
  growth: 52.2%
[12]
  growth: 8.8% (active)
[13]
  growth: 45.4%
[14]
  growth: 99.1%
[15]
  growth: 52%
[16]
  growth: 32.4%
[17]
  growth: 23.5%
[18]
  growth: 65.1%
[19]
  growth: 48.6%
[20]
  growth: 71.9%

## c1ccc(-c2nc3sc(-c4ccccc4)cn3n2)cc1
[1]
  growth: 84.4%
[2]
  growth: 88.5%
[3]
  growth: 124%
[4]
  growth: 64.5%
[5]
  growth: 97.7%
[6]
  growth: 92.3%
[7]
  growth: 101%
[8]
  growth: 98.7%
[9]
  growth: 86%
[10]
  growth: 86.7%
[11]
  growth: 91.6%
[12]
  growth: 90.3%
[13]
  growth: 84.3%
[14]
  growth: 88.5%
[15]
  growth: 93.6%
[16]
  growth: 63%
[17]
  growth: 80%
[18]
  growth: 66.9%
[19]
  growth: 83.3%
[20]
  growth: 107%

## Cc1onc2c(-c3ccccc3)n[nH]c(=O)c12
[1]
  growth: 110%
[2]
  growth: 69.8%
[3]
  growth: 81.5%
[4]
  growth: 100%
[5]
  growth: 122%
[6]
  growth: 121%
[7]
  growth: 97.1%
[8]
  growth: 93.8%
[9]
  growth: 122%
[10]
  growth: 105%
[11]
  growth: 104%
[12]
  growth: 90.4%
[13]
  growth: 83%
[14]
  growth: 90.3%
[15]
  growth: 97.6%
[16]
  growth: 90.5%
[17]
  growth: 105%
[18]
  growth: 95.3%
[19]
  growth: 104%
[20]
  growth: 108%

## COc1ccc2sc3c(NCCCNCCO)nc4ccccc4c3c(=O)c2c1
[1]
  growth: 41%
[2]
  growth: -28.2% (active)
[3]
  growth: 85.9%
[4]
  growth: -12.9% (active)
[5]
  growth: 52.3%
[6]
  growth: 50.8%
[7]
  growth: 85.7%
[8]
  growth: 45.5%
[9]
  growth: 92.3%
[10]
  growth: -66.6% (active)
[11]
  growth: 44%
[12]
  growth: -39.2% (active)
[13]
  growth: 65.9%
[14]
  growth: 66.8%
[15]
  growth: 32.2%
[16]
  growth: 62.3%
[17]
  growth: 81.4%
[18]
  growth: 85%
[19]
  growth: -99.1% (active)
[20]
  growth: 70.6%

## CC(=O)OC[C@H]1OC(Sc2sc(C(=O)c3ccc(C)cc3)c(N)c2-c2nc3ccccc3s2)[C@H](OC(C)=O)[C@@H](OC(C)=O)[C@@H]1OC(C)=O (stereo not given in full)
[1]
  growth: 42.1%
[2]
  growth: 68.4%
[3]
  growth: 43.9%
[4]
  growth: 30%
[5]
  growth: 53.5%
[6]
  growth: 71%
[7]
  growth: 73.6%
[8]
  growth: 28.2%
[9]
  growth: 79.3%
[10]
  growth: 65.7%
[11]
  growth: 59.5%
[12]
  growth: 69%
[13]
  growth: 25.4%
[14]
  growth: 74.4%
[15]
  growth: 59.5%
[16]
  growth: 63.2%
[17]
  growth: 45.5%
[18]
  growth: 55.8%
[19]
  growth: 54.5%
[20]
  growth: 76.4%

## NCCOc1ncccc1/C=C1\C2C=CC=CC2C2C=CC(F)=CC12 (stereo not given)
[1]
  growth: 6.22% (active)
[2]
  growth: 8.35% (active)
[3]
  growth: 39.2%
[4]
  growth: 37.4%
[5]
  growth: 39.9%
[6]
  growth: 32.3%
[7]
  growth: -2.83% (active)
[8]
  growth: 11.1%
[9]
  growth: 71.7%
[10]
  growth: 18.8%
[11]
  growth: 7.3% (active)
[12]
  growth: 14.4%
[13]
  growth: 40.3%
[14]
  growth: 16%
[15]
  growth: 10.8%
[16]
  growth: 33.9%
[17]
  growth: 21.7%
[18]
  growth: 31.5%
[19]
  growth: -22.5% (active)
[20]
  growth: 64.3%

## C=C1C(=O)O[C@H]2[C@H]1CC/C(COC(=O)CCSSCCC(=O)OC/C1=C/CC[C@@]3(C)O[C@H]3[C@H]3OC(=O)C(=C)[C@@H]3CC1)=C\CC[C@@]1(C)O[C@@H]21
[1]
  growth: 10.7%
[2]
  growth: -1.59% (active)
[3]
  growth: -27.1% (active)
[4]
  growth: -83.7% (active)
[5]
  growth: -93.6% (active)
[6]
  growth: 24.8%
[7]
  growth: 72.9%
[8]
  growth: -63.4% (active)
[9]
  growth: -7.74% (active)
[10]
  growth: -10.1% (active)
[11]
  growth: -74.2% (active)
[12]
  growth: -78.7% (active)
[13]
  growth: 52.5%
[14]
  growth: 39.2%
[15]
  growth: -12% (active)
[16]
  growth: -11.6% (active)
[17]
  growth: 41.7%
[18]
  growth: 36.7%
[19]
  growth: -75.8% (active)
[20]
  growth: -42.8% (active)

## CS(=O)(=O)Nc1cc(-c2ccc3ncnc(Nc4cccc(Cl)c4F)c3c2)cnc1Cl
[1]
  growth: 63%
[2]
  growth: 53.4%
[3]
  growth: 18.2%
[4]
  growth: 13.7%
[5]
  growth: -24% (active)
[6]
  growth: 24.2%
[7]
  growth: 34.7%
[8]
  growth: 27.8%
[9]
  growth: 40.1%
[10]
  growth: 50.1%
[11]
  growth: 41.9%
[12]
  growth: 47.6%
[13]
  growth: 9.28% (active)
[14]
  growth: 46.4%
[15]
  growth: 33.6%
[16]
  growth: 41.4%
[17]
  growth: 24.7%
[18]
  growth: 8.37% (active)
[19]
  growth: 4.21% (active)
[20]
  growth: 24.6%

## CCCCn1c(=O)c(-c2cc(-c3ccc(Cl)cc3)nc(-c3ccc(Cl)cc3)c2)cc2cc(C)ccc21
[1]
  growth: 112%
[2]
  growth: 99.3%
[3]
  growth: 105%
[4]
  growth: 92.8%
[5]
  growth: 105%
[6]
  growth: 98%
[7]
  growth: 99.1%
[8]
  growth: 97.9%
[9]
  growth: 100%
[10]
  growth: 102%
[11]
  growth: 101%
[12]
  growth: 101%
[13]
  growth: 98.5%
[14]
  growth: 98.8%
[15]
  growth: 106%
[16]
  growth: 97.2%
[17]
  growth: 104%
[18]
  growth: 89.7%
[19]
  growth: 98.5%
[20]
  growth: 107%

## COc1c(N2CC3CCCN(C(C)=O)C3C2)c(F)cc2c(=O)c(C(=O)N[C@H]3C(O)[C@@H](O)C(CO)O[C@H]3O)cn(C3CC3)c12 (stereo not given in full)
[1]
  growth: 112%
[2]
  growth: 103%
[3]
  growth: 117%
[4]
  growth: 103%
[5]
  growth: 128%
[6]
  growth: 92.3%
[7]
  growth: 103%
[8]
  growth: 103%
[9]
  growth: 103%
[10]
  growth: 110%
[11]
  growth: 98.5%
[12]
  growth: 105%
[13]
  growth: 100%
[14]
  growth: 99.4%
[15]
  growth: 102%
[16]
  growth: 108%
[17]
  growth: 101%
[18]
  growth: 101%
[19]
  growth: 87.1%
[20]
  growth: 112%

## Cc1ccc(/C=C(\C#N)n2nc3cccc(F)c3n2)cc1
[1]
  growth: 97.8%
[2]
  growth: 80.5%
[3]
  growth: 93%
[4]
  growth: 98.3%
[5]
  growth: 89.7%
[6]
  growth: 93.4%
[7]
  growth: 92.8%
[8]
  growth: 92.6%
[9]
  growth: 97.7%
[10]
  growth: 98.2%
[11]
  growth: 82.6%
[12]
  growth: 114%
[13]
  growth: 74.7%
[14]
  growth: 96.6%
[15]
  growth: 86.3%
[16]
  growth: 102%
[17]
  growth: 89.9%
[18]
  growth: 83.7%
[19]
  growth: 86.2%
[20]
  growth: 96.2%

## COc1cc(C(=O)N/N=C/c2cc3cc(OCc4ccccc4)ccc3nc2OC)cc(OC)c1OC
[1]
  growth: 102%
[2]
  growth: 74.6%
[3]
  growth: 110%
[4]
  growth: 94.7%
[5]
  growth: 79.6%
[6]
  growth: 79.7%
[7]
  growth: 98.4%
[8]
  growth: 85.8%
[9]
  growth: 79.2%
[10]
  growth: 83.4%
[11]
  growth: 80.3%
[12]
  growth: 82.9%
[13]
  growth: 77.7%
[14]
  growth: 90.3%
[15]
  growth: 84.8%
[16]
  growth: 68.1%
[17]
  growth: 63.7%
[18]
  growth: 84.3%
[19]
  growth: 81.9%
[20]
  growth: 100%

Reference: PubChem BioAssay (NCI)
